Laboratory results from PubChem BioAssay.
Unmarked numbers belong to inactive results. No rule for the calls is given here.

Experiment: inhibitors of hydroxyurea-induced Chk1 phosphorylation, primary screen, imaging, HeLa, phospho-Chk1 nuclear intensity (AID 1187); also: test concentration not given here
Settings: hydroxyurea-induced phospho-Chk1 immunofluorescence imaging, higher = more signal

Compound | z-score
COC(=O)[C@@]1(Cc2ccc(OC)cc2)[C@H]2c3cc(C(=O)N4CCCC4)n(Cc4cc(F)c(F)c(F)c4)c3C[C@H]2CN1C(=O)c1ccccc1 | -0.868
CN(C)C(=O)[C@@]1(Cc2ccccc2)N=C(c2ccc(OCCCO)cc2)O[C@H]1c1ccccc1CN=[N+]=[N-] | 0.492
COc1ccc([Si](C)(C)[C@@H]2[C@@H](CCO)O[C@]3(C(=O)N(Cc4ccc(NC(C)=O)cc4)c4ccccc43)[C@H]2C)cc1 | -0.16
O=C1O[C@@H](c2ccccc2)[C@@H](c2ccccc2)N2[C@@H](c3ccc(O)cc3)[C@]3(C(=O)Nc4ccccc43)[C@@H](C(=O)O)[C@H]12 | 0.166
O=C1c2ccccc2[C@@]2(Cc3ccccc3N(C3CC3)C2=O)[C@H](c2ccc(CO)cc2)N1Cc1ccccc1C(F)(F)F | 0.145
O[C@@H](Cc1ccccc1)[C@H]1C2C=CCCC(c3ccccc3)=C2CN1Cc1cccc(Cl)c1 (stereo partly specified) | 0.0934
